Assay results reported in PubChem BioAssay AID1159580 (chemical genetic matrix, 2015).
Among all 5,500 compounds or so, about 2,000 (36%) were called active. About 18% were inconclusive and are not listed. The list shows a part of the results. Unmarked numbers belong to inactive results. Cut-off read from the data, not from the text of the source: active = normalized growth mostly below about 0.91 (no sharp cut-off); inconclusive = no clear call, values can overlap the other calls; inactive = mostly above about 0.92.

Assay: chemical genetic growth profiling, strain panel (AID 1159580);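 note: tested at 20 µM; growth read once vehicle control cultures reached saturation at 30 °C; 1 = growth at the plate median or of vehicle wells; lower values mean less growth of the strain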
Conditions: S. cerevisiae deletion strains, growth OD

## CCOC(=O)C1=C(N)Oc2ccc(Br)cc2C1C(C#N)C(=O)OCC (stereo not drawn)
Locus YAL013W, strain DEP1, active compounds read low
  normalized growth: 0.934
Locus YBR229C, strain ROT2, active compounds read low
  normalized growth: 0.938
Locus YCL061C, strain MRC1, active compounds read low
  normalized growth: 0.916
Locus YDL101C, strain DUN1, active compounds read low
  normalized growth: 0.884 (active)
Locus YDR150W, strain NUM1, active compounds read low
  normalized growth: 0.957
Locus YEL061C, strain CIN8, active compounds read low
  normalized growth: 0.648 (active)
Locus YGR078C, strain PAC10, active compounds read low
  normalized growth: 0.938
Locus YGR229C, strain SMI1, active compounds read low
  normalized growth: 0.963
Locus YHR030C, strain SLT2, active compounds read low
  normalized growth: 0.293 (active)
Locus YHR087W, strain rtc3, active compounds read low
  normalized growth: 0.979
Locus YJL187C, strain SWE1, active compounds read low
  normalized growth: 0.959
Locus YJR043C, strain POL32, active compounds read low
  normalized growth: 0.983
Locus YJR075W, strain HOC1, active compounds read low
  normalized growth: 0.88 (active)
Locus YLR039C, strain RIC1, active compounds read low
  normalized growth: 0.386 (active)
Locus YLR058C, strain SHM2 (second series), active compounds read low
  normalized growth: 0.986
Locus YLR085C, strain ARP6, active compounds read low
  normalized growth: 0.379 (active)
Locus YLR262C, strain YPT6, active compounds read low
  normalized growth: 0.46 (active)
Locus YML094W, strain GIM5, active compounds read low
  normalized growth: 0.669 (active)
Locus YMR219W, strain ESC1, active compounds read low
  normalized growth: 0.979
Locus YMR263W, strain SAP30, active compounds read low
  normalized growth: 0.964
Locus YMR307W, strain GAS1, active compounds read low
  normalized growth: 0.667 (active)
Locus YNL153C, strain GIM3, active compounds read low
  normalized growth: 0.982
Locus YNL298W, strain CLA4 (second series), active compounds read low
  normalized growth: 0.61 (active)
Locus YNL322C, strain KRE1, active compounds read low
  normalized growth: 0.992
Locus YNR030W, strain Alg12, active compounds read low
  normalized growth: 0.528 (active)
Locus YPL055C, strain LGE1, active compounds read low
  normalized growth: 0.98
Locus YPL241C, strain CIN2, active compounds read low
  normalized growth: 0.472 (active)
Locus YPR135W, strain CTF4, active compounds read low
  normalized growth: 0.424 (active)
